For some assays here: Measured potencies and affinities stand elsewhere.
Tests used:
Design in all cases: scale not given: direction of the effect not stated beside the values
[1] = target: Protein translocase subunit SecA (Escherichia coli (strain K12)) (UniProt P10408); experiment: Assay to Identify E. coli SecA ATPase Inhibitors; assay type: functional; details: 30 µM
[2] = target: T1, Ubiquitin-activating enzyme e1, putative (Leishmania donovani (strain BPK282A1)) (UniProt E9BSI1); experiment: Leishmania donovani Ubiquitin Activating Enzyme (LdE1); assay type: functional; details: 30 µM
T1 sequence (whole entry): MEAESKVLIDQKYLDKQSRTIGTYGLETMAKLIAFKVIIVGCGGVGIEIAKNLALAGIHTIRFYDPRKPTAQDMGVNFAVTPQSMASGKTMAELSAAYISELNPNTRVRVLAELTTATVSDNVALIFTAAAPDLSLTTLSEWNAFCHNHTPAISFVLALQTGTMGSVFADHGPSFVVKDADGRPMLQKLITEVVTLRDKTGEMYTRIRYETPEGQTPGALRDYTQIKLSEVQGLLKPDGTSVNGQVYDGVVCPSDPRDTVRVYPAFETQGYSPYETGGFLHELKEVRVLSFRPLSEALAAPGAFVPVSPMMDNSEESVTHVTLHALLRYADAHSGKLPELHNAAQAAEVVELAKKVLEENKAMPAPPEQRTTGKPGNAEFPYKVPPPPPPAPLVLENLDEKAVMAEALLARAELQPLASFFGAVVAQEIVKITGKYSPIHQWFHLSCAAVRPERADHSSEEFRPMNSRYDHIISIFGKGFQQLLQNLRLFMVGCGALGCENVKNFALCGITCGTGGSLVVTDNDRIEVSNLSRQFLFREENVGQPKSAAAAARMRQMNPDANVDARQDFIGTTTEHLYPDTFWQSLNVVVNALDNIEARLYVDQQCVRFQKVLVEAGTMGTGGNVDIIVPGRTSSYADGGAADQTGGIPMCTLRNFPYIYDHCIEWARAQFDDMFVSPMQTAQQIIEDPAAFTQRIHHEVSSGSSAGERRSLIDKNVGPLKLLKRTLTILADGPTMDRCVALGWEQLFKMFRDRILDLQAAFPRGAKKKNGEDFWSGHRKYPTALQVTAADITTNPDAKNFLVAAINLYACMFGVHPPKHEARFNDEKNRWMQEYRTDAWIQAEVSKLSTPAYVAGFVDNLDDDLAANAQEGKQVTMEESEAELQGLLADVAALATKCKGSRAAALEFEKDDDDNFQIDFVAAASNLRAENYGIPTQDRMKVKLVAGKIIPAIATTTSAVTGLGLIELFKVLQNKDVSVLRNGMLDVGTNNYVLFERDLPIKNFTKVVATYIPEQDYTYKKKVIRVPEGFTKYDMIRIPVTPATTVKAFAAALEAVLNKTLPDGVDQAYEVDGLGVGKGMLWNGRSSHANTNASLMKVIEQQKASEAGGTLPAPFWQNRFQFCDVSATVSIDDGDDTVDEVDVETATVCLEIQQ

[3] = target: AMP-activated protein kinase, AMPK (Homo sapiens) (UniProt P54646+O43741+P54619+Q9UGJ0+Q9Y478+Q13131+Q9UGI9); experiment: AMP-dependent Kinase enzyme assay. An in vitro enzyme assay that detects ADP turnover that is directly proportional to AMPK activity. This uses naive AMPK that is activated during the assay with MK-8722; assay type: functional; details: 30 µM
[4] = target: Sialic acid-binding Ig-like lectin 9 (Homo sapiens) (UniProt Q9Y336); experiment: Hs-Siglec9 ALPHAscreen SOP 20170721; details: 10 µM
Sequence of Sialic acid-binding Ig-like lectin 9 (Homo sapiens) (Q9Y336 whole entry): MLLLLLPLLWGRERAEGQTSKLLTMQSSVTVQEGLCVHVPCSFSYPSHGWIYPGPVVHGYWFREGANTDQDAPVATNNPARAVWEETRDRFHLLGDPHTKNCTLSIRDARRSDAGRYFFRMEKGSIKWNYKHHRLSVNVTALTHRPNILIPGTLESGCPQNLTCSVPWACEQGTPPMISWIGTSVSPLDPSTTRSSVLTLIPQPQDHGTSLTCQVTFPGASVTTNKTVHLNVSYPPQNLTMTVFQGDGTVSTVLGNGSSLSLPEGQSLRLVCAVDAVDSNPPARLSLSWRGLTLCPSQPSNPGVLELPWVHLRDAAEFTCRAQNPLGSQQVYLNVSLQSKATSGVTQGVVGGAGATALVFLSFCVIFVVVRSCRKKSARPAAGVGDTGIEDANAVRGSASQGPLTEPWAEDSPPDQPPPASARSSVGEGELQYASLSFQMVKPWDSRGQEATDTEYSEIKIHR

[5] = tested on: Trypanosoma cruzi; experiment: Trypanosoma cruzi phosphomannomutase and mannose-1-phosphate guanylyltransferase assay; assay type: functional; details: 10 µM
[6] = target: T2, Arginase-2, mitochondrial (Homo sapiens) (UniProt P78540); experiment: in vitro enzyme assay to detect the production of urea directly proportional to the activity of Arginase II; assay type: functional; details: 33.3 µM; also: in the data most compounds retested in dose-response had high values
T2 sequence (whole entry): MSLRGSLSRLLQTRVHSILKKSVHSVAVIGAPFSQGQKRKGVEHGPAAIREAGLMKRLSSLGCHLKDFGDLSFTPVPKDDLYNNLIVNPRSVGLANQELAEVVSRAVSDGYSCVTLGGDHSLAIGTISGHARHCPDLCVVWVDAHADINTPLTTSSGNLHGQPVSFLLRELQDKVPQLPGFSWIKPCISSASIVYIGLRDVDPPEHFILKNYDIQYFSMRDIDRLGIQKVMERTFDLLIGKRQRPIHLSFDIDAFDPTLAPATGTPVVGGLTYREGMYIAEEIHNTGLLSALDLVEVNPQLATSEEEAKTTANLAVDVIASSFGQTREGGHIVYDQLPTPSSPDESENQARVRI

[7] = target: T3, Proteasome subunit beta (Trypanosoma cruzi) (UniProt O96673); experiment: Trypanosoma cruzi proteasome chymotrypsin-like activity (TcProtChymo) assay.; also: in the data most compounds retested in dose-response had high values; assay type: functional; details: 9.37 µM
T3 sequence (whole entry): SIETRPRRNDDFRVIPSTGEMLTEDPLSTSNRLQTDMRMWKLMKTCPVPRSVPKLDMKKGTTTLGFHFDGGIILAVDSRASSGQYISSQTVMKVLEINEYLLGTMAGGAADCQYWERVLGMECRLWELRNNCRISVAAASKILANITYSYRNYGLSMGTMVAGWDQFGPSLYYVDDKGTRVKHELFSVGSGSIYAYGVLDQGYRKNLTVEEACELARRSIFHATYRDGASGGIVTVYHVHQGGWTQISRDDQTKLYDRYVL

[8] = species on record: Homo sapiens; experiment: To identify inhibition of the IFN signalling (Jak-Stat) pathway via expression of an eGFP reporter gene under the control of an IFN-stimulated response element (ISRE) containing MxA promoter.; assay type: functional; details: 30 µM
[9] = target: T4, Tyrosyl-tRNA synthetase, putative (Trypanosoma cruzi (strain CL Brener)) (UniProt Q4DSP6); experiment: Trypanosoma cruzi tyrosyl tRNA synthetase (TcYRS) _High Tyrosine SOP; assay type: functional; details: 30 µM; also: in the data most compounds retested in dose-response had high values
T4 sequence (whole entry): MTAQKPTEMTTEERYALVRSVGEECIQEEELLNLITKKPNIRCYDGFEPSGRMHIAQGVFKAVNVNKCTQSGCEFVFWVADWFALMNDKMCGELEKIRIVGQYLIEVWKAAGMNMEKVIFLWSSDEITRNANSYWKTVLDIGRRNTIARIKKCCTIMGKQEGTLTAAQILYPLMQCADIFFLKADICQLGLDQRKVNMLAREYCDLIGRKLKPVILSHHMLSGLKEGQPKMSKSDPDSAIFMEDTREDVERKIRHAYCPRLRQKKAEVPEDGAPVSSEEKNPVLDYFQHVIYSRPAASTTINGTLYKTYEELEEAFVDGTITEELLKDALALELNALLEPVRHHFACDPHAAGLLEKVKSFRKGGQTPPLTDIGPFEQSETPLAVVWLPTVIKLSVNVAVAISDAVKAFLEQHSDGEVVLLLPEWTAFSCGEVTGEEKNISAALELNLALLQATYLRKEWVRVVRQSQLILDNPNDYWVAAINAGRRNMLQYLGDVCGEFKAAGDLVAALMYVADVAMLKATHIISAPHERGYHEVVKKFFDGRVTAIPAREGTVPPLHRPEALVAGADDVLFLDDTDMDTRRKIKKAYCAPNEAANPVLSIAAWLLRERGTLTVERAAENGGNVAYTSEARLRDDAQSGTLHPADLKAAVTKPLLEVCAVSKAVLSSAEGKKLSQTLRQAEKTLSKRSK

[10] = target: T4, Tyrosyl-tRNA synthetase, putative (Trypanosoma cruzi (strain CL Brener)); experiment: Trypanosoma cruzi tyrosyl tRNA synthetase (TcYRS) SOP; assay type: functional; details: 30 µM
[11] = target: Chromo domain-containing protein 1 (Saccharomyces cerevisiae (strain ATCC 204508 / S288c) (Baker's yeast)) (UniProt P32657); experiment: ScCHD-1 Enzyme Inhibition Assay; assay type: functional; details: 30 µM; also: in the data most compounds retested in dose-response had high values
Sequence of Chromo domain-containing protein 1 (Saccharomyces cerevisiae (strain ATCC 204508 / S288c) (Baker's yeast)) (P32657 whole entry, the tested form may be a part): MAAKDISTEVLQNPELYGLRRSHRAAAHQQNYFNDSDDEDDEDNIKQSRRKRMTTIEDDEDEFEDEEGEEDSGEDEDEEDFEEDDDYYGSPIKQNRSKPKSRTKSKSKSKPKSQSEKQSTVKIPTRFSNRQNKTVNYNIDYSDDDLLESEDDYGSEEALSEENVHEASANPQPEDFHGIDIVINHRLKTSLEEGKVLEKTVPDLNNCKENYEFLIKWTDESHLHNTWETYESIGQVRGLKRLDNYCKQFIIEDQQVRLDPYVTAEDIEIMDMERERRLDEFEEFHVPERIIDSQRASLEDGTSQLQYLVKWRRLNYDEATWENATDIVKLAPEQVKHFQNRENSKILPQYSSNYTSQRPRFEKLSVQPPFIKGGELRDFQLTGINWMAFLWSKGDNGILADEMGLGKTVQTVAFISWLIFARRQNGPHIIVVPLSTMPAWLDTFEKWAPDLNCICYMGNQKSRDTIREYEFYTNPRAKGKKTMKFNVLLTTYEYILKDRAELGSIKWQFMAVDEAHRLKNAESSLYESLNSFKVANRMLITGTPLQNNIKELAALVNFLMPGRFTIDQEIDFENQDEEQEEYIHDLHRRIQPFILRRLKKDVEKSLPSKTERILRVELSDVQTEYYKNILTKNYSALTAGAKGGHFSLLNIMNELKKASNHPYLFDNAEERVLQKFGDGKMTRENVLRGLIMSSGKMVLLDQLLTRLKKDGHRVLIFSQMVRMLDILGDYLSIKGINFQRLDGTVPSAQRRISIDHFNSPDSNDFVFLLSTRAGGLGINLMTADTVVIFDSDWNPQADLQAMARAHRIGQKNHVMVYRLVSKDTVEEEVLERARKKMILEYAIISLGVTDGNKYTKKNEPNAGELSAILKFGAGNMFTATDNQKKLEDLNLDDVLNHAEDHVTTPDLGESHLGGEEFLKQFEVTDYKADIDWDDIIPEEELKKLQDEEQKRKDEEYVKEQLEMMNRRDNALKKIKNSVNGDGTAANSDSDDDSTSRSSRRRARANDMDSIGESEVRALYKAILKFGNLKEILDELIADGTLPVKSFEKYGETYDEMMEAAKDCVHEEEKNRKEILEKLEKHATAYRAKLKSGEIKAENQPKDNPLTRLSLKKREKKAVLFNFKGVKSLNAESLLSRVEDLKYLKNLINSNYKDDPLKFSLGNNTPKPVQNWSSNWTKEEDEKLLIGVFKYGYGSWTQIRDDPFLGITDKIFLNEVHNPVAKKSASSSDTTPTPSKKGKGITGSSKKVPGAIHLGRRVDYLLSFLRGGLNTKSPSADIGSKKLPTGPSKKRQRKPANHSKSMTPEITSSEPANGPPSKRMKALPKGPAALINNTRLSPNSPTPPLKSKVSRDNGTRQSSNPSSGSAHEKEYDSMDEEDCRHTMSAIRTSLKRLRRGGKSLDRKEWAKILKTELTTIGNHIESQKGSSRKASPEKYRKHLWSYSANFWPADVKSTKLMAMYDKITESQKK

Sequence of Protein translocase subunit SecA (Escherichia coli (strain K12)) (P10408 whole entry): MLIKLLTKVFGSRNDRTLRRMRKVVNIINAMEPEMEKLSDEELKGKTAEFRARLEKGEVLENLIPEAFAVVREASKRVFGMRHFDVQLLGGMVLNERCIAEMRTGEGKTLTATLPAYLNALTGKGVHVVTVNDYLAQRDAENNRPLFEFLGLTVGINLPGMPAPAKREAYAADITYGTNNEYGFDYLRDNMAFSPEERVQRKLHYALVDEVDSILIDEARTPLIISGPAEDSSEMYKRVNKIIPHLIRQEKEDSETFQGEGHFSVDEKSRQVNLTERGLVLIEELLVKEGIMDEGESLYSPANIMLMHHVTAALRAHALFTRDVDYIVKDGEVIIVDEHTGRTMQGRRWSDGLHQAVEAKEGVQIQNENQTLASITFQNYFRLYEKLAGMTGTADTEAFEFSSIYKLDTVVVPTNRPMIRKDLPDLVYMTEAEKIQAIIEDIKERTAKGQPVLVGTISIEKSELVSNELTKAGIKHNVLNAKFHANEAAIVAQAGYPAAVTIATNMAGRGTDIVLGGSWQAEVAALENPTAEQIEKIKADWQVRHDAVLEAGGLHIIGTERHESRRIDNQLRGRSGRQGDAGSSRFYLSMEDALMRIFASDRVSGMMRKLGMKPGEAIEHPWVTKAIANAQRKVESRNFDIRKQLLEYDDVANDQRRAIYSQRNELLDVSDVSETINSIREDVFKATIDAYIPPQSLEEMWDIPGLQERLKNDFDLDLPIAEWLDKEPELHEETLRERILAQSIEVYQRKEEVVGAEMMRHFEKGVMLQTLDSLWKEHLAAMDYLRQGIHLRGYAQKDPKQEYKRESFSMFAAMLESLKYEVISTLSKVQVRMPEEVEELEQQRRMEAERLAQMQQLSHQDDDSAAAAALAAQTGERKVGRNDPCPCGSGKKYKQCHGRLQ

Compound	Percent Effect [1] [%]	Percent Effect [2] [%]	Percent Effect [3] [%]	Percent Effect [4] [%]	Percent Effect [5] [%]	Percent Effect [6] [%]	Percent Effect [7] [%]	Percent Effect [8] [%]	Percent Effect [9] [%]	Percent Effect [10] [%]	Percent Effect [11] [%]
COCCC(=O)Nc1ccnc(Oc2ccccc2)c1	2.99	-5.26	0.138	-14	-6.91	7.1	15.4	19.5	1.06	7.79	-6.2
COc1ccc(CNCC2CC2)cc1F	-3.45	0	3.06	6.66	1.56	-1.67	3.47	-5.14	4.95	3.66	-2.56
Cc1ccc(CNC(=O)NCc2csc(C)n2)cn1	-2.07	17.7	-8.56	-3.48	-3.31	8.37	-1.56	0.522	5.42	16.5	-6.06
O=c1n(CCSCc2ccccc2F)nc2ccccn12	-4.09	7.79	0.704	-1.41	7.15	4	1.7	16.8	0.952	11.8	-29.5
O=C(NCc1ccco1)c1nn(C2CCS(=O)(=O)C2)c2c1CCCC2 (stereo not given)	-5.41	21.1	7.28	5.73	3.02	-3.55	13.1	4.09	0	5.2	-0.898
COCCN1CCN(C(=O)c2cc(C(C)C)on2)[C@H]2CS(=O)(=O)C[C@H]21	-4.23	1.39	-4.33	-3.43	-3.6	-0.442	17.2	-5.77	2.1	0	-2.65
COCC(NC(=O)c1cnn(C)c1)c1cccc(C(F)(F)F)c1 (stereo not given)	-8.86	0	-3.2	-6.41	-4.11	0.455	7.28	-1.62	0	0	0.364
CN(CCCOc1ccc(F)cc1)Cc1nc2c(cnn2C)c(=O)[nH]1	-0.991	15.8	0.698	-3.57	4.39	1.8	14.8	0.0389	8.37	23.5	-8.26
CN(CC1CCCO1)C1CCN(CCc2ccccn2)CC1 (stereo not given)	-1.45	0	-5.1	7.51	-1.95	0.924	-0.898	7.31	3.96	1.22	8.88
CCc1nccn1C1CCCN(C(=O)c2cnc3ccccc3n2)C1 (stereo not given)	-5.47	2.63	7.07	1.65	-1.07	-2.37	7.77	24.6	7.45	10.4	-2.28

— ChEMBL document CHEMBL3988442, “University of Dundee, Small-Polar-MMV Screening Library” (2021)
